esBAF inh = SWI/SNF esBAF complex inhibition | 2% of 350,000 active | reporter increase, % at 12.5 µM | mouse ES cells, Bmi1-luciferase knock-in reporter, 24 h; 100% = twice the neutral-well signal; in the data active means activation above about 40%;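 further: 0% = median of the plate's neutral control wells and 100% = double that signal; a rise in the Bmi1 reporter signal indicates esBAF inhibition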
SMARCA2 activ = increases SMARCA2 function in MMTV reporter cells | MG213 cells, MMTV-luciferase reporter, dexamethasone, overnight | activation, % at 9.1 µM | 1% of 370,000 active; in the data active means activation above about 7.8%;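 further: 0% = vehicle wells and 100% = reference activator wells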
GRIN3A LBD mod = modulators (binders) of human NR3A ligand-binding domain. NR3A LBD differential scanning fluorimetry, Tm shift; 0% = protein alone, 100% = glycine-bound protein. Tm shift relative to glycine control, % at 25 µM. 2.5% of 340,000 active;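 active means melting temperature shift of at least 10% of the positive control shift, at one fixed dose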
Vif inh = inhibitors of HIV Vif | HEK293T cells, Vif self-association by quenched fluorescence, imaging, 24 h | inhibition, % at 7.49 µM | 0.35% of 340,000 active | AID 602346; in the data active means inhibition above about 50%, passing the limit was not always enough
NadD inh = inhibitors of Staphylococcus aureus NadD; purified NadD enzyme, colorimetric absorbance read-out; inhibition, % at 20 µM; 0.78% of 360,000 active; AID 602399; in the data active means inhibition above about 26%
SKN-1 block = inhibitors of C. elegans SKN-1 | C. elegans VP596 Pgst-4::GFP/RFP ratio, acrylamide-induced, 24 h | inhibition, % at 21.8 µM | 0.49% of 360,000 active | AID 624304;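 active means interference check ratio from 0.5 to 1.5 plus GFP to RFP signal ratio inhibition reaching or exceeding a fixed threshold, cut at about 30% in these data, passing the limit was not always enough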
NadD inh conf = confirmation of Staphylococcus aureus NadD inhibitors | inhibition, % at 20 µM | purified S. aureus NadD, colorimetric enzyme assay | 13% of 2,000 active | shares compounds with NadD inh; in the data active means inhibition mostly above about 42%, no sharp cut-off; inactive means mostly below about 42%
Active calls of the source: *; ? = inconclusive; nt = no result shown. Compounds with a hit are over-represented: about 5.2% of the library has one in this group of screens.

SMILES | esBAF inh | SMARCA2 activ | GRIN3A LBD mod | Vif inh | NadD inh | SKN-1 block | NadD inh conf
O=C(NCC1CC1)[C@H]1N[C@H]2c3ccc(-c4ccccc4F)c(=O)n3C[C@H]2[C@@H]1CO | 0 | nt | nt | nt | nt | nt | nt
CCN(CC)CCNC(=O)CCn1c(=S)[nH]c2cc3c(cc2c1=O)OCO3 | -9 | 1 | 0 | ? | -3 | -3 | nt
CNC[C@@H]1Oc2ccc(NC(=O)Nc3ccc4c(c3)OCO4)cc2CC(=O)N([C@H](C)CO)C[C@H]1C | 1 | nt | nt | nt | nt | nt | nt
Nc1nonc1-n1nnc(C(=O)N/N=C/c2ccccc2)c1CN1CCc2ccccc21 | -4 | -4 | 1 | 2 | 61* | 14 | 43
O=C(C[C@@H]1CC[C@@H]2[C@H](COC[C@@H](O)CN2CC2CCCCC2)O1)NCC1CC1 | 0 | nt | nt | nt | nt | nt | nt
CCN(CC(=O)Nc1ccccc1C(F)(F)F)C(=O)Cc1cccs1 | 3 | -2 | -1 | 8 | -4 | 20 | nt
O=C(N[C@@H](Cc1ccccc1)C(=O)OCc1ccccc1)c1nc[nH]c1C(=O)N1CCN(c2ccccc2)CC1 | -2 | 0 | -10 | -4 | 30* | -7 | 16
COc1ccc(NS(=O)(=O)c2cc(NC(=O)c3ccc(=O)[nH]c3)ccc2C)cc1 | 1 | 0 | -1 | 18 | 3 | 22 | nt
C[C@H]1CN([C@@H](C)CO)C(=O)c2cc(C3=CCCCC3)cnc2O[C@H]1CN(C)C(=O)Nc1ccccc1 | -3 | nt | nt | nt | nt | nt | nt
C[C@@H]1CCCCO[C@@H](CN(C)Cc2ccc3c(c2)OCO3)[C@H](C)CN([C@H](C)CO)C(=O)c2cc(NS(=O)(=O)c3ccc(Cl)cc3)ccc2O1 | -10 | nt | nt | nt | nt | nt | nt
O=C1OCCC1Sc1nc2ccccc2c(=O)n1Cc1ccccc1 (stereo unspecified) | nt | -2 | 0 | -7 | -2 | 6 | nt
CCOc1cc(/C=N/NC(=O)c2ccc(-c3csc(Nc4ccc(C)cc4)n3)cc2)ccc1OCC(=O)O | nt | -1 | 2 | 3 | 53* | 6 | 27
C[C@H]1CN([C@@H](C)CO)C(=O)c2cc(-c3cccc(F)c3)cnc2O[C@H]1CN(C)C(=O)C1CCCCC1 | -4 | nt | nt | nt | nt | nt | nt
COCCNC(=O)C[C@@H]1C[C@H]2c3cc(NC(=O)C4CCOCC4)ccc3O[C@H]2[C@H](CO)O1 | -6 | nt | nt | nt | nt | nt | nt
O=C(CSc1nnc(-c2cccs2)n1-c1ccccc1)NCc1ccc2c(c1)OCO2 | nt | 5 | -1 | nt | 9 | -9 | nt
Cc1ccccc1S(=O)(=O)N1C[C@@H](O)COC[C@H]2O[C@@H](CC(=O)NCc3ccccc3Cl)CC[C@@H]21 | 0 | nt | nt | nt | nt | nt | nt
CO[C@@H]1CN(C)C(=O)c2cc(NS(=O)(=O)c3cccc(F)c3)ccc2OC[C@@H](C)N(C(=O)Cc2cccnc2)C[C@H]1C | 3 | nt | nt | nt | nt | nt | nt
O=C(N/N=C/c1ccsc1)c1cc(-c2ccncc2)nc2ccccc12 | nt | -3 | -4 | ? | 2 | -12 | nt
O=C(NCC[C@@H]1CC[C@H](NC(=O)Nc2cc(F)ccc2F)[C@H](CO)O1)Nc1ccc(F)cc1 | -3 | nt | nt | nt | nt | nt | nt
Cc1ccc(S(=O)(=O)N[C@H]2CC[C@@H](CCn3cc(-c4cccc(F)c4)nn3)O[C@H]2CO)cc1 | 16 | nt | nt | nt | nt | nt | nt
Cc1ccc(/C=N/NC(=O)CSc2nc3ccccc3c(=O)n2-c2ccccc2C)s1 | nt | -1 | 4 | -7 | 50* | 3 | 34
COc1ccc(S(=O)(=O)Nc2ccc3c(c2)C(=O)N([C@@H](C)CO)C[C@H](C)[C@@H](CN(C)C(=O)Nc2ccc4c(c2)OCO4)O3)cc1 | -1 | nt | nt | nt | nt | nt | nt
CC1CC2=C(NC(=S)NC2c2ccccc2F)/C(=C/c2ccccc2F)C1 (stereo unspecified) | nt | 4 | -1 | -6 | 32* | 0 | 23
O=C(CSC1=NS(=O)(=O)c2cc(Cl)ccc2N1)NCc1ccc(F)cc1 | 9 | -2 | -2 | nt | -4 | 6 | nt
CN1C(=O)c2cc(NC(=O)c3ccccc3Cl)ccc2OC[C@H]2O[C@H](CC(=O)NCC(F)(F)F)CC[C@@H]21 | 0 | nt | nt | nt | nt | nt | nt
SMILES | esBAF inh | SMARCA2 activ | GRIN3A LBD mod | Vif inh | NadD inh | SKN-1 block | NadD inh conf
Cc1ccc(NC(=O)c2cc([N+](=O)[O-])ccc2N2CCOCC2)cc1S(=O)(=O)N(C)C | -13 | -3 | 0 | 5 | -2 | -2 | nt
CC(NC(=O)c1c(N)[nH]c(C(=O)c2ccccc2)c1-c1ccccc1Br)c1cccc2ccccc12 (stereo unspecified) | nt | -3 | nt | nt | 35* | 5 | 37
Cc1cc(C)cc(NC(=O)Cn2c(=O)oc3cc(S(=O)(=O)N4CC(C)CC(C)C4)ccc32)c1 (stereo unspecified) | -29 | -2 | -2 | -16 | 36* | -7 | 3
COc1cc(/C=C2\SC(=O)N(c3cccc(Cl)c3)C2=O)cc([N+](=O)[O-])c1O | nt | -2 | 1 | 5 | 26* | 8 | -1
Cc1ccccc1-c1cnc2c(c1)C(=O)N([C@@H](C)CO)C[C@H](C)[C@@H](CN(C)C(=O)c1ccncc1)O2 | 7 | nt | nt | nt | nt | nt | nt
COc1ccc(S(=O)(=O)N(C)C[C@@H]2OCCCC[C@H](C)Oc3ccc(NC(=O)Nc4ccc(C(F)(F)F)cc4)cc3C(=O)N([C@H](C)CO)C[C@H]2C)cc1 | 9 | 0 | nt | -15 | 30* | 0 | -3
COc1ccc(CC(=O)Nc2ccc(-c3cn4ccccc4n3)cc2)cc1 | 31 | 5 | 3 | -12 | 2 | 2 | nt
Cc1nc2ccc(-c3nc4ccc(N)cc4[nH]3)cc2[nH]1 | nt | -2 | 0 | 2 | 45* | 7 | 20
O=C(/C=C/c1ccco1)N1CCC(Cc2ccccc2)CC1 | 10 | 0 | -2 | 65* | 34* | -2 | 21
COc1cccc2cc(/C(C)=N/Nc3nc(-c4cc(C)ccc4C)cs3)c(=O)oc12 | 1 | 0 | -4 | 6 | 34* | 28 | 20
COc1ccc(/C=N/NC(=O)c2cc3c(OC)ccc(OC)c3[nH]2)cc1O | nt | 3 | -5 | 0 | 3 | -7 | nt
N/C(=N\OC(=O)CC1CCCCC1)c1ccc(Br)cc1 | nt | 1 | 0 | -6 | 0 | 6 | nt
C(=C\c1ccccc1)/C=N/Nc1nc(N2CCCCC2)nc(N2CCCCC2)n1 | -7 | 1 | -1 | 18 | 35* | -10 | 17
Cc1ccsc1C(=O)NNC(=S)NCC(C)C | 9 | 1 | -1 | nt | -3 | 7 | nt
NC(=O)c1c(NC(=O)COC(=O)CSc2nnc(-c3ccc(Cl)cc3)o2)sc2c1CCC2 | -1 | -2 | -7 | 5 | 40* | -22 | 8
COC(=O)C[C@@H]1CC[C@@H]2[C@H](COc3ccc(NC(=O)Nc4ccc(C)cc4)cc3C(=O)N2C)O1 | 16 | nt | nt | nt | nt | nt | nt
Nc1ccc2nc(-c3cccc(-c4nc5ccc(N)cc5[nH]4)c3)[nH]c2c1 | nt | 0 | nt | -1 | 39* | 12 | 24
